Data as given in PubChem BioAssay AID2101 (National Center for Advancing Translational Sciences (NCATS), 2009).
In all, about 330,000 compounds went through this assay and about 300 (0.091%) were called active. Roughly 4% stayed inconclusive and do not appear here. The full list was thinned out, with actives kept by preference. Unmarked numbers belong to inactive results. Calls follow the shape of the dose curve; as a rule, active = well fitted inhibition curve with a large enough effect; inconclusive = small, poorly fitted or top-dose-only effect, or effect the other way, or another doubt; inactive = no such curve, though single readings can be large or run the other way.

target: Lysosomal acid glucosylceramidase (Homo sapiens) (UniProt P04062); test: qHTS Assay for Inhibitors and Activators of N370S glucocerebrosidase as a Potential Chaperone Treatment of Gaucher Disease; details: N370S GC spleen homogenate, 4MU-glucoside fluorescence; series mostly up to 59.4 µM; activity change, negative = inhibition: at the top concentration;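 as to activity change, negative = inhibition: 0% = full enzyme activity and -100% = no enzyme basal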
Excerpt: NIH Chemical Genomics Center [NCGC]
NIH Molecular Libraries Probe Production Centers Network [MLPCN]
Assay Submitter (PI): Wei Zheng
Glucocerebrosidase (GC) catalyzes the hydrolysis of beta-glucocerebroside to glucose and ceramide in lysosomes. Mutations in the glucocerebrosidase gene result in Gaucher disease, an autosomal recessive lysosomal storage disorder. Many of the mutations encountered in patients with Gaucher disease are missense alterations that may cause misfolding, decreased stability and/or mistrafficking of this lysosomal protein. […] These inhibitors include iminosugar analogs and three non-iminosugar inhibitors identified from a previous HTS of 62,000 compounds with the wild type recombinant enzyme. However, the enhancement of enzyme activity by the chaperone action of an enzyme inhibitor must be balanced against the direct inhibition of the enzyme. An enzyme activator could also function as a chaperone by binding to the enzyme and helping to correct its misfolding and mistrafficking. While activators for GC have not yet been identified, they may have better therapeutic potential than inhibitors. Therefore the discovery and development of chemical activators may provide a new strategy for the chaperone therapy.
We have optimized a new assay using N370S mutant GC derived from the spleen of a Gaucher patient. […] In addition, the MLPCN compound library has expanded, which increases the chance of finding new and better probes.
NCGC Assay Protocol Summary:
This is a fluorogenic enzyme assay with 4-methylumbelliferyl-beta-D-glucopyranoside as the substrate and N370S glucocerebrosidase from human spleen homogenate as the enzyme preparation. Upon the hydrolysis of this fluorogenic substrate, the resulting product, […] which can be detected by a standard fluorescence plate reader. Data were normalized to the controls for basal activity (without enzyme) and 100% activity (with enzyme). The AC50 values were determined from concentration-response data modeled with the standard Hill equation.
Assay buffer: 50 mM citric acid (titrated with potassium phosphate to pH 5.0), 100 mM potassium chloride, 10 mM sodium chloride, 1 mM magnesium chloride, 0.01% Tween-20.
1536-well assay protocol:
(1) Add 2 ul/well of spleen homogenate (27 ug final)
(2) Add 23 nL compounds in DMSO solution. The final titration was 0.5 nM to 58 uM.
(3) Add 2 ul of substrate (1 mM final)
(4) Incubate at 37C for 40 min.
(5) Add 2 ul stop solution (1M NaOH and 1M Glycine mixture, pH 10)
(6) Detect the assay plate in a ViewLux plate reader (PerkinElmer) with Ex=365 nm and Em=440nm.
Keywords: Glucocerebrosidase, beta-glucosidase, Gaucher Disease, pharmacological chaperone, chaperone therapy, high throughput screening, glucocerebrosidase inhibitor, MLSMR, MLSCN, NIH Roadmap, qHTS and NCGC
Potency is read from the fitted curve at half-maximal effect.

Row | SMILES | activity change, negative = inhibition | Potency
1 | COc1ccccc1C(=O)Nc1ccc(C)c(S(=O)(=O)N2CCCCC2)c1 | -1.07% | –
2 | CCCn1c(-c2ccc(F)cc2)nc2c(NCC3CCCN3CC)nc(C)nc21 (stereo not given) | 3.01% | –
3 | O=C(CSc1nnc(COc2ccc(Cl)cc2)n1Cc1ccco1)N1CCNC1=O | 1.42% | –
4 | COC(=O)CCc1ccccc1S(=O)(=O)N(CCC(=O)OC)Cc1ccccc1 | 4.9% | –
5 | Cc1occc1-c1nnc(SCC(=O)NC2(C#N)CCCC2)n1C | -17.2% | –
6 | CN(CC(=O)Nc1cccc(F)c1)C(=O)CC1CCCC1 | 4.61% | –
7 | COc1ccc(N(CC(=O)NC2CCCCC2)S(=O)(=O)c2c(C)[nH]c(=O)[nH]c2=O)cc1 | – | 3.98 µM (active)
8 | CCC1=Nc2cc(C(=O)NCCCN3CCOCC3)ccc2Sc2ccc(Br)cc21 | -29.8% | –
9 | CC(C)(Oc1ccc(Cl)cc1)C(=O)OCC(=O)NCCc1ccc(S(N)(=O)=O)cc1 | -2.49% | –
10 | CC1(C)OC2CC3C4CCC5=CC(=O)CCC5(C)C4(F)C(O)CC3(C)[C@]2(C(=O)CCl)O1 (stereo not given in full) | -5.68% | –
11 | CC(=O)N1[C@H](C)C=C[C@]1(Cc1ccccc1)C(=O)NCc1ccccn1 | 7.18% | –
12 | O=S(O)S(=O)(=O)O | -2.71% | –
13 | CC(C)C[C@H](NC(=O)[C@H](O)[C@H](N)Cc1ccccc1)C(=O)O | -1.12% | –
14 | COc1ccc(C2/C=C\CN(C(=O)c3ccc(C)cc3)C(Cc3ccccc3)C(=O)N2Cc2ccc(F)cc2)cc1 (stereo not given) | -6.74% | –
15 | Cn1c2cc(B(O)O)sc2c2cnn(Cc3ccccc3F)c(=O)c21 | -12.5% | –
16 | COc1ccc(-c2nc(-c3ccccc3)oc2Nc2ccc3ccccc3c2)cc1 | 0.754% | –
17 | O=C(CN1CCCCC1)Nc1ccccc1C(=O)NC1CC1 | -15.8% | –
18 | Cc1csc(NC(=O)C2CCN(S(=O)(=O)c3ccccc3)CC2)n1 | -2.1% | –
19 | CN(CC(=O)NCCc1ccc(F)cc1)CC(=O)Nc1ccc(F)c(F)c1F | -17.8% | –
20 | Cc1ccc(NC(=O)Cn2c(C)csc2=O)cc1 | 0.884% | –
21 | O=S(=O)(Nc1ccc2nc(N3CCOCC3)sc2c1)c1ccccc1 | -0.448% | –
22 | CCCC[C@@H]1C[C@H]1C(NC(=O)c1ccco1)c1ccc(C(=O)OC)cc1 (stereo not given in full) | -2.07% | –
23 | C=CCC(C)(O)c1ccco1 (stereo not given) | -11% | –

Row | SMILES | activity change, negative = inhibition | Potency
24 | O=S(=O)(NC1CCN(S(=O)(=O)c2ccc3c(c2)OCCO3)CC1)c1c(F)cccc1F | -3.77% | –
25 | Cc1[nH]c(C)c(S(=O)(=O)N2CCN(c3cccc(C(F)(F)F)c3)CC2)c1C(=O)N1CCCC1 | -10.1% | –
26 | CCCCNc1nc(C)nc2c1nc(-c1ccccc1)n2CCCCN(CC)CC | -8.02% | –
27 | O=C(CSc1nnc(CN2CCCC2)n1-c1ccc(F)cc1)c1ccc2c(c1)OCO2 | -3.16% | –
28 | CCNc1ncc2ncc(=O)n(Cc3cccc(OC)c3)c2n1 | 26.5% | –
29 | O=C(CN1CCCSc2ccccc21)N1CCN(S(=O)(=O)c2ccccc2)CC1 | 2.06% | –
30 | c1ccc(Oc2ccccc2)cc1 | 22.7% | –
31 | CCN(c1ccccc1)S(=O)(=O)c1cc(C(=O)NCc2ccccn2)ccc1C | -1.72% | –
32 | COc1ccc(CC(N)C(=O)NC2C(O)[C@H](n3cnc4c(N(C)C)ncnc43)O[C@@H]2CO)cc1 (stereo not given in full) | 1.71% | –
33 | COc1ccccc1-c1nc(NCCNC(C)=O)c2ccccc2n1 | -7.54% | –
34 | COc1ccc(CCNC(=O)COC(=O)Cc2cccc(F)c2)cc1 | -3.01% | –
35 | CCCCC/C=C\C[C@H](O)/C=C/C=C/C=C/[C@@H](O)CCCC(=O)O | -0.244% | –
36 | COc1ccc(-c2nc3c(c4c2C[C@H](c2ccccc2)OC4)CN(S(=O)(=O)c2c(C)noc2C)CC3)c(C)c1 | -9.78% [at 12.8 µM] | –
37 | COC(=O)[C@H]1C[C@@H]1[C@H](NC(=O)Oc1ccc(F)cc1)c1ccccc1 | 2.79% | –
38 | CC1(C(=O)OCC(=O)Nc2ncc(Cl)cc2Cl)CC1(Cl)Cl (stereo not given) | -0.315% | –
39 | CC(OC(=O)Cc1ccc(F)cc1)C(=O)N1CCc2ccccc21 (stereo not given) | 0.251% | –
40 | C#CCOCCOCCOCCNc1nc(N2CCN(C(=O)CCCCCCCCCCNC(=O)[C@H](CCCCN)n3cc(C)nn3)CC2)nc(N2CCN(C(=O)CCCCCCCCCCNC(=O)[C@H](CO)n3cc(CCCSC)nn3)CC2)n1 | – | 15.8 µM (active)
41 | CCc1nnc(NC(=O)C2CCN(C(=O)c3ccccc3C)CC2)s1 | -0.449% | –
42 | C=CC(=C)CCC=C(C)C | 10.8% | –
43 | CCc1cccc(NC(=O)COC(=O)c2cc(=O)c3ccccc3o2)c1 | 0.464% | –
44 | CC1Cc2ccccc2N1S(=O)(=O)c1cccc(C(=O)NCC(c2ccco2)N2CCCC2)c1 (stereo not given) | -17.1% | –
45 | CC(C)c1cnc(NC(=O)Cc2ccccc2)s1 | 21.3% | –
